# TEAD-YAP inh – TEAD-YAP interaction inhibition, primary screen, TEAD-YAP interaction inhibitor project, luminescence, HEK-TIYL cells; inhibition, % at 9.12 µM; TEAD-Gal4/YAP UAS-luciferase luminescence; hit rate 1.4% among 640,000; in the data active = inhibition above about 32%;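 note: 0% = median of test compound wells and 100% = reference inhibitor wells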
# FBW7 activator – FBW7 E3 ligase activators, primary screen, biochemical, AlphaScreen, human | F-box/WD repeat-containing protein 7 (Homo sapiens), Q969H0 | AlphaScreen FBW7–phospho-cyclin E peptide binding, activator screen | normalized activity (activation), % at 26.1 µM | AID 1259310, 2017 | hit rate 0.13% among 650,000; in the data active = normalized activity above about 1.9%;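 note: purified mutant Fbw7 with reduced substrate affinity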
# MITF primary – MITF inhibitors, primary screen, biochemical, AlphaScreen, human. Microphthalmia-associated transcription factor (Homo sapiens), O75030. AlphaScreen MITF homodimerization, bead proximity signal. inhibition, % at 2.6 µM. hit rate 0.91% among 650,000. AID 1259374, 2018; in the data active = inhibition above about 50%;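 note: 0% = vehicle wells with protein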
# GPR151 activ – activators of human GPR151, primary screen, cell-based, PathHunter beta-arrestin, luminescence; G-protein coupled receptor 151 (Homo sapiens), Q8TDV0; PathHunter beta-arrestin GPR151 cells; activation, % at 11.2 µM; hit rate 1% among 650,000; in the data active = activation above about 4.9%;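 note: 0% = median of compound wells and 100% = cells with positive control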
# Target sequence (Q8TDV0 whole entry, looked up): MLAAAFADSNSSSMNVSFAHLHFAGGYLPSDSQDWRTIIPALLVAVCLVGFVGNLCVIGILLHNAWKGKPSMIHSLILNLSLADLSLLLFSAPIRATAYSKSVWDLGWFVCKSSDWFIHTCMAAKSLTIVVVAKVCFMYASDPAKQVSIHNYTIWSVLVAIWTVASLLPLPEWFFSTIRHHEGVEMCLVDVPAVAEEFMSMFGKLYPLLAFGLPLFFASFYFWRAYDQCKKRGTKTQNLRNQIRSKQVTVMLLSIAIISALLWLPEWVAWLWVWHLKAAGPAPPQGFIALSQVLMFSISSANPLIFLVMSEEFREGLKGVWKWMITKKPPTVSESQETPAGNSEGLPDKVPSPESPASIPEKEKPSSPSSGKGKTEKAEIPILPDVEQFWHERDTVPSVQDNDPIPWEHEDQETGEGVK
# GPR151 conf act – GPR151 activators, triplicate retest, confirmation, cell-based, PathHunter beta-arrestin, luminescence | shares compounds with GPR151 activ | GPR151 PathHunter beta-arrestin cells, 90 min; % of EA-reagent control over plate median | activation, % at 11.2 µM | 6,700 tested, under 10 active | AID 1508609, 2020;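 active = mean percent activation across replicates above the confirmation screen cutoff of 4.91%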
# GPR119 ag – GPR119 activators in beta-arrestin cells, counter-screen for GPR151 activator project, cell-based, PathHunter beta-arrestin, luminescence, triplicate; shares compounds with GPR151 activ; 90 min; 0 = compound-well median, 100 = enzyme-acceptor control; activation, % at 11.2 µM; hit rate 0.3% among 6,700;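 active = mean percent activation in the counterscreen above 29.09%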;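 note: counterscreen on off-target GPR119 to flag nonselective hits from the GPR151 activator screen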
# An asterisk follows results filed as active; · = no result shown; ! = not active in a repeat. Hits are enriched below; roughly 3.5% of the tested compounds scored in any of these assays.
SMILES,TEAD-YAP inh,FBW7 activator,MITF primary,GPR151 activ,GPR151 conf act,GPR119 ag
C=CCOc1ccc(/C=N/NC(=O)CSc2nc(C)cc(C)n2)cc1,10.9,0.0,14.4,2.7,·,·
O=C(NCCO)C(=O)NCC1OCCCN1S(=O)(=O)c1ccc(Cl)cc1 (configuration not stated),-1.7,-0.2,-0.8,0.9,·,·
COC(=O)c1ccc(NC(=O)c2ccc(C)cc2Cl)cc1,-25.8,0.0,8.0,-0.5,·,·
CCC1=NN(C(=O)Cc2ccccc2)C(O)(c2ccccc2)C1 (configuration not stated),-5.3,0.1,6.1,6.9*,-0.2,6.8
CCCNc1nc(-c2ccc(N3CCN(C)CC3)cc2)nc2c1ncn2-c1ccsc1,27.9,0.2,13.8,-3.3,·,·
Cn1c(=O)cc(N2CCCCC2)n(Cc2ccc(F)cc2F)c1=O,-10.1,0.3,-5.6,5.7*,-1.7,-7.5
OC1CCN(Cc2ccc(Cl)cc2)CC1,0.8,0.1,28.3,-0.5,·,·
COC(=O)c1ccc2c(c1)C(C)(C)C1(C=Cc3cc([N+](=O)[O-])ccc3O1)N2C (configuration not stated),3.1,0.0,9.9,5.3*,0.9,10.3
Cc1nn(-c2ccc(Cl)cc2)c2sc(C(=O)Nc3ccc(C(N)=O)cc3)cc12,9.8,-0.1,3.3,6.7*,0.6,3.3
O=C(NC1CC1)c1ccc(-c2nc(NCc3nc4ccccc4[nH]3)c3ncn(-c4ccccc4)c3n2)cc1,73.0*,0.8,-0.6,5.0*,-0.3,4.1
O=C(Cc1cccc(C(F)(F)F)c1)Nc1ccccc1,9.8,-0.1,-18.9,1.2,·,·
CC1CC(C)CN(C(=O)CN2C(=O)NC(Cc3ccccc3)(Cc3ccccc3)C2=O)C1 (configuration not stated),9.4,-0.1,2.2,5.0*,-0.1,13.4
Nc1nc(NCc2cccc(C(F)(F)F)c2)cc(Nc2ccncc2)n1,8.8,0.3,-12.5,4.9*,0.1,-0.8
COCc1ccc(CN2CCCC(N(C)CCc3ccccc3)C2)o1 (configuration not stated),-7.8,-0.2,5.9,5.1*,-0.9,-6.4
COc1ccc(CNC(=O)C2CCN(c3nc4ccccc4n4cccc34)CC2)cc1,-5.6,-0.2,-12.7,7.5*,-0.6,-1.3
Cc1c(C(=O)Nc2nc3ccccc3s2)sc2ncn(CC(=O)N3CC(C)CC(C)C3)c(=O)c12 (configuration not stated),-0.2,-0.1,3.3,-0.7,·,·
CC(CN1CCc2nnc(CNC(=O)Cc3cccc(F)c3)n2CC1)c1ccccc1 (configuration not stated),-11.3,0.0,-13.5,-0.4,·,·
COc1ccc(N2CCN(c3ncnc4c3cnn4C)CC2)cc1,-3.9,-0.2,-0.4,0.5,·,·
Cc1ccc(NC(=O)c2ccc(C(C)(C)C)cc2)c(Br)c1,-49.3,0.1,16.4,0.6,·,·
O=C(Cc1ccc(Br)cc1)OCC(=O)c1ccccc1,15.6,0.3,2.0,2.2,·,·
O=C(N/N=C/C=C/c1ccc([N+](=O)[O-])o1)c1ccccc1O,2.6,-0.2,-19.9,1.8,·,·
Cc1cccc(OCCCN2CCOCC2)c1C,9.4,0.0,-7.2,5.1*,-1.2,-7.7
CC(Cc1cccs1)NC(=O)CCc1nnc(CCc2c[nH]c3ccccc23)o1 (configuration not stated),7.0,0.2,17.2,0.4,·,·
CCOC(=O)c1cc(CC)sc1NC(=O)c1cc([N+](=O)[O-])ccc1N1CCCCCC1,-1.6,0.1,18.5,-0.3,·,·
O=C(CCl)Nc1ccc2c(c1)OCCCO2,5.1,0.2,10.3,-0.4,·,·
SMILES,TEAD-YAP inh,FBW7 activator,MITF primary,GPR151 activ,GPR151 conf act,GPR119 ag
NNC(=O)c1cc(-c2ccc(F)cc2)nc2ccccc12,2.1,-0.1,5.2,6.1*,0.7,15.5
O=C(NCCN1CCn2cc(OCc3ccc(F)cc3)c(=O)cc2C1=O)C1CC1,-0.4,0.0,5.3,6.7*,0.9,-10.8
COc1ccc(NC(=O)CNC(=O)c2cccc(C)c2)cc1,-7.7,-0.1,-4.9,8.1*,0.6,4.5
O=C(NCc1ccc(F)cc1)c1ccc2nc(-c3cccs3)c(-c3cccs3)nc2c1,11.4,-0.1,1.7,4.9*,0.0,3.0
Cc1cc(C)n(-c2ccc(NC(=O)C3CCN(Cc4cnc(C)s4)CC3)cc2)n1,2.6,0.2,-6.7,5.8*!,0.3,-13.7
COc1ccc(S(=O)(=O)Nc2ccc(O)c(C)c2)cc1,-12.3,-0.1,-3.1,0.1,·,·
NS(=O)(=O)c1ccc(CCNC(=O)c2ccccc2Cl)cc1,2.4,-0.2,-5.8,0.8,·,·
NCCCC[C@@H]1NC(=O)[C@H]2CN(C(=O)c3cccc(Cl)c3)CCN2C1=O,-1.4,0.0,-16.4,1.3,·,·
COc1ccccc1CN1CCC2(CCC(CNC(=O)c3ccn(C)n3)O2)CC1 (configuration not stated),3.3,0.2,-3.0,6.4*,0.1,-2.5
Clc1ccc(OCCn2cncn2)cc1,-5.2,0.0,-18.2,6.4*,-1.1,-6.8
O=C(c1ccc([N+](=O)[O-])cc1)N1CCCc2ccccc21,-10.3,-0.1,12.3,-0.7,·,·
C=CCOc1ccccc1CN1CCc2nncn2CC1,-2.8,0.0,4.8,7.4*,0.1,4.3
CCOC(=O)C1(CC2CCCCO2)CCN(C(=O)CSc2ncccn2)CC1 (configuration not stated),4.1,-0.2,-3.0,4.9*,0.1,5.4
COc1ccccc1OCCCN1C(=O)C(=O)c2cc(Br)cc(C)c21,12.6,-0.1,-3.7,14.4*,1.2,15.5
Cc1nn(C(=O)Cn2ccc([N+](=O)[O-])n2)c(C)c1I,5.0,0.5,2.6,5.3*,-0.3,1.3
O=C(O)CN(CC(=O)Nc1ccc2c(c1)OCCCO2)Cc1ccccc1,1.0,0.3,16.2,9.1*,0.1,4.3
Cc1sc2ncnc(SCc3cc([N+](=O)[O-])cc4c3OCOC4)c2c1C,1.2,0.1,3.4,-1.0,·,·
Cc1ccc(-c2nn(CC(=O)NCc3ccccc3)c(=O)c3ccccc23)cc1,-1.2,0.2,24.2,5.1*,0.2,15.3
Cc1cc(CC(=N)N)c(C)cc1CC(=N)N,-4.7,0.0,6.1,5.4*,-1.4,-12.3
C=CCNCCOCCOc1ccccc1C(C)CC (configuration not stated),6.7,0.1,31.1,4.6,·,·
O=C(NC1CCCCC1)C(=S)NC1CCCC1,-54.7,0.9,10.5,-0.7,·,·
Cc1cccc(OCC(=O)Nc2ccc3c(c2)C(=O)c2ccccc2C3=O)c1,-12.9,-0.2,-1.8,-1.4,·,·
CCN(CCCNC(=O)c1cc(-c2ccccn2)nc2ccccc12)c1cccc(C)c1,-2.1,-0.2,-1.8,8.0*,0.3,2.9
CC(C)c1ccc(NC(=O)C2C3C=CC4(O3)C2C(=O)N(Cc2ccc(Cl)cc2)C4C(=O)NC2CCCC(C)C2C)cc1 (configuration not stated),7.4,0.1,0.0,0.1,·,·

# Screening results (PubChem BioAssay)
